What was measured:
Format in all cases: functional
Plasmodium falciparum [1] = assay: GSK_TCMDC: Inhibition of Plasmodium falciparum 3D7 in whole red blood cells, using parasite LDH activity as an index of growth. Test compounds present at 2uM
Plasmodium falciparum [2] = assay: GSK_TCMDC: Inhibition of Plasmodium falciparum Dd2 in whole red blood cells, using parasite LDH activity as an index of growth. Test compounds present at 2uM
HepG2 = assay: GSK_TCMDC: Percent inhibition of human HepG2 cell line. Test compounds present at 10uM.

Compound	Inhibition (Plasmodium falciparum [1]) [%]	Inhibition (Plasmodium falciparum [2]) [%]	Inhibition (HepG2) [%]
CN1CCN(c2ccnc3ccc(NC(=O)Nc4cccc5c(Br)cccc45)cc23)CC1.Cl	100	96	7
Cn1ccnc1CNC(=O)c1ccc(-c2ccc(-c3nc4cc(C(F)(F)F)ccc4[nH]3)s2)cc1	100	43	40
COc1ccc2nccc([C@@H](O)CN3CCC(NC(=O)c4ccc(CN5CCN(c6cccc(C)c6)CC5C)cc4)CC3)c2c1 (stereo partly specified)	97	86	50
COc1cc(Cl)c(C)cc1N(Cc1ccccc1-c1ccccc1)S(=O)(=O)c1ccc(C(F)(F)F)cc1	90	62	23
O=C(Nc1cccc(C(F)(F)F)c1)Nc1ccc(Cl)c(Cl)c1	100	100	5
COC(=O)C1=C(C)NC2=C(C(=O)CC(c3ccc(OC)c(OC)c3)C2)C1c1cccc(O)c1 (stereo unspecified)	99	69	2
Brc1cc2c(cc1C=NNc1nc(=Nc3ccccc3)[nH]c(=Nc3ccccc3)[nH]1)OCO2	100	32	0
COc1ccc(Nc2nccc(-c3ccc(NC(=O)c4cc5cc(F)ccc5[nH]4)cc3)n2)cc1	91	26	21
Cc1nnc2c(NC(=O)NC3CCCC3)cc3cc(-c4ccc(CN(C)C)cc4)ccc3n12	100	37	100
CN1CCCC(CN2CCN(Cc3ccc(-c4ccc(-c5nc6ccccc6[nH]5)cc4)cc3)CC2)C1.O=C(O)C(F)(F)F (stereo unspecified)	100	100	69
O=C(/C=C/c1ccc(Cl)c(Cl)c1)NCCCCCN1CCC(NC(=O)Nc2ccc(Cl)cc2F)CC1	100	40	100
O=C(NC1CCCCN(Cc2ccccc2O)C1)c1ccc(-c2ccccc2)cc1.O=C(O)C(F)(F)F (stereo unspecified)	97	61	21
O=C(Nc1nc(-c2cc(F)ccc2F)cs1)c1cncc(Br)c1	85	3	16
COc1cc(Cc2cnc(N)nc2N)cc(OCc2cccc(C(=O)O)c2)c1OC.Cl	92	0	8
O=[N+]([O-])c1ccc(Nc2nc(NCc3ccccc3)nc(N/N=C/c3ccccc3[N+](=O)[O-])n2)cc1	100	99	18
CC1CN(Cc2ccccc2)CCN1c1ccc(NC(=O)c2cccs2)cc1.O=C(O)C(F)(F)F (stereo unspecified)	96	96	0
COc1cc(NCCCNCc2cn(S(=O)(=O)c3ccccc3)c3ccccc23)nc2ccccc12	100	77	36
COc1ccc(C=CC(=O)Nc2ccc(N3CCCC3)cc2)cc1.Cl	81	9	0
Cl.NC[C@H](CC1CCCCC1)NC(=O)c1ccc(-c2ccnc3[nH]ccc23)s1	98	4	39
COc1ccc2nccc([C@@H](O)CNCCCN(C)CCOc3cc(F)cc(F)c3)c2c1.O=C(O)C(=O)O	99	58	11
CSc1ccc(NC(=O)Nc2cc(C)nc3ccccc23)cc1	100	23	7

Compound	Inhibition (Plasmodium falciparum [1]) [%]	Inhibition (Plasmodium falciparum [2]) [%]	Inhibition (HepG2) [%]
CC(C)c1ccc(CN2CCC(CNC(=O)c3cc(-c4cccc(F)c4)cs3)C2)cc1.O=C(O)C(F)(F)F (stereo unspecified)	100	46	59
CO/C(=C/C=C/c1cc2cc(Cl)c(Cl)cc2[nH]1)C(=O)NC1CC(C)(C)N(C)C(C)(C)C1	99	85	58
Cl.N#Cc1ccc2c(c1)CCN(CCC1CCC(NC(=O)c3cccc(-c4ccc(F)cc4)c3)CC1)CC2 (stereo unspecified)	92	10	32
N#Cc1ccc(C(=O)Nc2cc(-c3cccc(O)c3)cc3[nH]ncc23)cc1	90	79	15
Cl.c1cc(-c2cc3ccc(C4=NCCN4)cc3[nH]2)ccc1C1=NCCN1	97	99	15
COc1ccc2ncc(F)c(CCN3CC(O)C(CNCc4ccc5c(n4)NC(=O)CS5)C3)c2c1.Cl (stereo unspecified)	92	34	0
O=C(NCCCc1ccccc1)c1csc(C2CCCN(C(=O)c3ccc(O)c(-c4ccccc4)c3)C2)n1 (stereo unspecified)	97	97	5
CC1CCN(Cc2c(O)ccc3c(O)c(-c4nc5ccccc5s4)c(=N)oc23)CC1	98	99	2
Cc1ccc(NC(=S)N2CCCN(CCCCCNC(=O)/C=C/c3ccc(Cl)c(Cl)c3)CC2)cc1Cl	93	5	14
NC1CCN(Cc2cccc(-c3cccc(-c4nc5ccccc5[nH]4)c3)c2)C1.O=C(O)C(F)(F)F (stereo unspecified)	100	0	14
O=C(Cn1c(=O)cnc2ccccc21)Nc1cccc(C(=O)Nc2cccc(C(F)(F)F)c2)c1	90	66	0
CN(C)CCC1CCN(CCS(=O)(=O)c2cccc(Nc3ccc(-c4ccsc4)cn3)c2)CC1	97	6	49
CN1CCN(Cc2ccc(-c3cc4nccc(Nc5ccc(Oc6ccccc6)cc5)c4cc3Cl)o2)CC1	100	99	3
CN(CCCN)CCCNc1ccnc2cc(Cl)ccc12	100	0	1
COc1ccc(-c2nc3ccc(C)nc3nc2-c2ccc(OC)cc2)cc1	91	0	4
CCCCCOc1ccc(C=NNc2nc(O)cc(-c3ccccc3)n2)cc1	88	86	0
CC(C)Cc1nc(N)nc(N)c1-c1ccc(Cl)cc1	96	3	5
CCC/C=C/c1c(CNCCCNc2cc(=O)c3ccccc3[nH]2)sc(CC)c1Br.Cl	88	71	8
OC(CNCc1ccccc1OCc1ccccc1)c1cccc(C(F)(F)F)c1 (stereo unspecified)	99	99	12
CCCCCC(C)c1cc(O)c2c(c1)OC(C)(C)C=C2C1=CCN(Cc2ccccc2)CC1 (stereo unspecified)	96	96	13
Cc1cc(C2CCN(CCCCNC(=O)c3ccc(NC(=O)c4ccc(Cl)cc4)cc3)CC2)c(C)cc1OCc1cccnc1	100	90	39

Compound	Inhibition (Plasmodium falciparum [1]) [%]	Inhibition (Plasmodium falciparum [2]) [%]	Inhibition (HepG2) [%]
Cc1ccc(-c2nc(NC(=O)Nc3ccc(C(F)(F)F)cc3)sc2C)cc1Cl	99	86	29
CS(=O)(=O)CCNCc1nc(-c2ccc3ncnc(Nc4ccc(OCc5ccccc5)c(Cl)c4)c3c2)cs1.Cl	99	55	13
COc1cc(OC)cc(C(=O)Nc2ccc(Nc3nc(C)cc(N(C)C)n3)cc2)c1	100	90	11
O=C(Nc1cccc(F)c1)NC1CCN(c2ccnc3cc(Cl)ccc23)CC1.O=C(O)C(F)(F)F	96	37	11
O=C(NCCN1CCCCC1)c1cc2cc(-c3ccccc3)ccc2n1S(=O)(=O)c1ccccc1	90	0	15
COc1cccc2cc(C(=O)N[C@@H](CC(C)C)C(=O)N[C@H](/C=N/NC(=O)N3CCN(C)CC3)CCc3ccccc3)oc12.Cl	85	73	1
Cc1ccc(-c2cc(C(=O)Nc3ccc(S(=O)(=O)N4CC(C)OC(C)C4)cc3)[nH]n2)c(O)c1 (stereo unspecified)	91	98	16
O=C(N[C@H]1CCN(Cc2ccc(OCCCN3CCCCC3)cc2)C1)c1ccc(Oc2ccccc2)cc1	96	11	56
COc1cccc(C(=O)C2CC2CN(C)CCC(O)c2ccc(Cl)c(Cl)c2)c1 (stereo unspecified)	99	95	17
CC(=O)Nc1ccc2[nH]cc(C3CCN(CCC4CCN(C(=O)/C=C/c5ccc(Cl)c(Cl)c5)CC4)CC3)c2n1	100	80	16
Br.CCCCC(NCC)c1ccc(OCCOc2ccc(C(CCCC)NCC)cc2)cc1 (stereo unspecified)	100	99	100
O=S(=O)(Nc1ccc(CCN2CCC(N3CCCCC3)CC2)cc1)c1ccc2ccccc2c1	100	80	44
CN1CCC(N2CCN(CCOc3cc(NC(=O)/C=C/c4ccccc4Cl)ccc3Br)CC2)CC1.O=C(O)C(=O)O	100	99	36
COc1cccc(Nc2nccc(NCC(O)c3cccc(C(F)(F)F)c3)n2)c1 (stereo unspecified)	96	27	6
O=C(/C=C/c1ccc(Cl)c(Cl)c1)NCCCCCCN1CCCN(C(=O)Nc2cc(F)cc(F)c2)CC1	99	0	25
O=C(/C=C/c1ccc(Cl)c(Cl)c1)NCCCCCN1CCC(NC(=O)Nc2cc(F)cc(F)c2)CC1	100	6	80
Cn1cncc1C(=O)NC1CCN(c2ccnc(Nc3ccc(F)cc3)n2)C1 (stereo unspecified)	97	83	2
CCCNC(=O)c1cncc(-c2ccc(CNC3Cc4ccccc4C3)cc2)c1.O=C(O)C(F)(F)F	97	21	9
O=[N+]([O-])c1ccc(/C=N/Nc2cc(-c3ccccc3)nc3ccccc23)o1	93	49	48
CC(=O)Nc1cccc(CNCc2ccc(-c3cnc(N4CCCC(C)(C)C4)nc3)cc2)c1.O=CO	93	75	10

— ChEMBL document CHEMBL1157539, “Thousands of chemical starting points for antimalarial lead identification” (Nature, 2010)
